Compounds with a hit are over-represented: about 21% of the library has one in this group of screens.
Pf growth 96h: inhibits malaria parasite growth, 96 h; P. falciparum luciferase reporter growth, 96 h; Potency, µM (top dose mostly 28.7 µM), for the others: top-dose activity change, negative = inhibition, most hits filed as inhibitors; 6.9% of 320,000 active; AID 504834; note: potency is the fitted concentration of half-maximal effect; % is set by controls: 0 for no effect and ±100 for the full control effect
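Luminescence readout: decreased luciferase signal marks inhibited growth of reporter-expressing P. falciparum in infected red cells (2% hematocrit, 0.05% parasitemia final), exposed to compound two generations (96 h, 37 C, 5% CO2).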
Sm TGR block: S. mansoni TGR enzyme inhibition; Q962Y6; purified TGR, DTNB reduction, TNB absorbance 405 nm; Potency, µM (highest dose often 114 µM), for inactives: at the highest dose activity change, negative = inhibition, hits mostly inhibitors; 3% of 360,000 active; note: potency is the fitted concentration of half-maximal effect; % is set by controls: 0 for no effect and ±100 for the full control effect; nearly all actives have a fitted effect of over 60% in size
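First, TGR (20 nM dispensed) and NADPH were mixed with compound. Second, a 15 min room-temperature incubation followed. Third, further NADPH and then DTNB were added to start the reaction. Finally, TNB absorbance was monitored kinetically.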
Pf growth 48h: inhibits P. falciparum growth in the first generation, 48 h | P. falciparum luciferase growth in erythrocytes, 48 h | Potency, µM (top dose mostly 28.7 µM), inactives show at the top dose activity change, negative = inhibition, usual class: inhibitors | 5.9% of 310,000 active | AID 504832; note: potency is the fitted concentration of half-maximal effect; % is set by controls: 0 for no effect and ±100 for the full control effect
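Luciferase-expressing P. falciparum in infected erythrocytes (2% hematocrit, 0.1% parasitemia final) in RPMI 1640/0.5% Albumax were exposed to compound for 48 hours at 37 C, 5% CO2; growth read as luminescence.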
NS1 function inh: influenza NS1 inhibition; 0.4% of 270,000 active; AID 2326; Potency, µM (series often up to 46.1 µM), for inactives: at the top dose activity, positive = more growth; calls by dose curve; note: potency is the fitted concentration of half-maximal effect; actives are rising curves; nearly all actives have a fitted effect of over 50% in size
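A cell-based growth assay was used: compounds that relieve NS1-induced slow growth of budding yeast raise OD600. Assay medium was yeast nitrogen base with ammonium sulphate and -URA supplement, pH 6.0, with 2% galactose.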
Shiga toxin inh: Shiga toxin inhibition; Vero cells, Shiga toxin protein synthesis inhibition reporter; inhibition, % at 38.7 µM; 9.2% of 290,000 active; AID 2315; in the data active = inhibition mostly above about 28%, no sharp cut-off; inactive = mostly below about 43%; note: 0% is about no effect
Cycloheximide cs: affects cycloheximide protein synthesis inhibition readout, counter-screen; max response, %; cell reporter, cycloheximide protein synthesis inhibition counterscreen; 12% of 300,000 active; in the data active = max response mostly above about 13%, no sharp cut-off; inactive = mostly below about 14%; note: read at 38.3 µM for the half of the compounds with a filed dose; 0% is about no effect
The depositor's hits bear a star; ? = inconclusive; / = no result given; [ ] = remark or other dose. Unless noted, calls come from the whole dose curve; as a rule, active = well fitted curve in the direction sought with a large enough effect; inconclusive = small, poorly fitted or top-dose-only effect, or another doubt; inactive = no such curve, though single readings can be large; an effect the other way counts as inactive or inconclusive.

SMILES	Pf growth 96h	Sm TGR block	Pf growth 48h	NS1 function inh	Shiga toxin inh	Cycloheximide cs
Nn1c(SCc2cn3ccsc3n2)nnc1-c1ccncc1	31.5%	-7.4%	16.1%	-0.5%	15.9	-5.3
Cc1ccc(C)c(S(=O)(=O)N2CCN(C(=O)c3ccncc3)CC2)c1	-4.0%	2.4%	?	/	/	/
Cc1c(OCC(=O)N2C[C@H]3C[C@@H](C2)c2cccc(=O)n2C3)ccc2c3c(c(=O)oc12)CCCC3	?	-16.0%	-27.9%	-16.8%	-6.5	-2.4
O=C(/C=C\Nc1cccc(F)c1)c1cccs1	274.1%	-1.8%	108.0%	-20.2%	42.1*	39.6*
C=CCc1cccc(CNc2ccc(Br)cc2)c1O	?	0.0%	11.7µM*	3.8%	6.3	6.7
CC1(O)CC(c2ccc(Cl)cc2)=NN1C(=O)c1ccc([N+](=O)[O-])cc1 (stereo unspecified)	34.9%	1.5%	?	1.8%	9.3	2.7
CCCS/C(N)=N/N=C/c1ccccc1O	/	0.2%	164.5%	-56.5%	49.6*	38.4*
CCOC(=O)N1CCN(C(=O)c2ccc3c(c2)sc2nc(-c4ccc(OC)cc4)cn23)CC1	-3.7%	-1.2%	?	12.7%	51.0	25.1*
CCC(=O)Nc1sc2c(c1C#N)CC(C)(C)NC2(C)C	3.6%	0.4%	6.1%	-25.2%	-9.2	-3.9
COc1cc(C2NC(=S)NC(C)=C2C(=O)Nc2ccc(C)cc2)ccc1O (stereo unspecified)	-5.8%	4.0%	70.5%	-4.7%	70.7*	44.8*
COc1ccc(S(=O)(=O)Nc2cccc(-c3ccc(N4CCCC4)nn3)c2)cc1OC	/	5.8%	/	/	/	/
CCc1cc(-c2[nH]ncc2-c2ccc(OC)cc2)c(O)cc1O	?	-0.4%	?	1.7%	-19.3	-5.4
CN(C)/C=C/C(=O)c1ccc(S(=O)(=O)c2ccccc2)cc1	?	-14.9%	-21.0%	/	33.8	10.3
COc1ccc(/C=C(\C#N)C(=O)NCc2ccccc2)cc1	?	15.1%	49.0%	0.4%	86.9*	34.0*
COc1cc(OC)cc(C(=O)Nc2ccc(-n3cnnn3)c(C)c2)c1	-11.4%[5.75 µM]	9.5%	106.2%	-7.0%	29.6*	22.0*
O=C(c1ccc(OCC2CCCO2)cc1)N1CCN(c2ccccc2)CC1 (stereo unspecified)	?	-16.3%	24.1%	-9.1%	-1.5	-3.4
CC(=O)N1CCc2ccc(NC(=O)c3c(-c4c(Cl)cccc4Cl)noc3C)cc21	-17.5%	-0.1%	?	0.6%	-10.1	1.7
COc1cc(O)c(C(CCN2CCOCC2)c2ccc(N(C)C)cc2)c(OC)c1 (stereo unspecified)	7.38µM*	?	4.65µM*	-10.9%	1.9	-6.7
CC(C)(C)NC(=S)NNC(=O)c1ccc2ncccc2c1	-56.0%	-5.6%	43.8%	2.0%	46.6*	21.3*
CN(c1ccccc1)S(=O)(=O)c1cccc(NC(=O)c2ccc3ncsc3c2)c1	10.4µM*	-3.8%	?	0.6%	-6.4	-0.9
Cc1cc(C)cc(NC(=O)c2snc3c(=O)[nH]cnc23)c1	?	-1.6%	/	-3.0%	-9.3	-4.8
O=C(c1cnn2c1NC(c1ccc(Br)cc1)CC2C(F)(F)F)N1CCN2CCCC2C1 (stereo unspecified)	?	0.0%	?	-6.6%	-16.2	-3.7
Cc1cc(C)[n+]2[nH]c(N)c(N=Nc3ccccc3)c2n1	-23.9%	16.9%	15.6%	-31.8%	58.1*	16.6*
Cc1occc1-c1nnc(SCC(=O)c2ccc3c(c2)OCCO3)n1CC1CCCO1 (stereo unspecified)	9.0%	50.1µM*	-13.8%	1.8%	40.0*	23.3*
CCOc1ccc2nc(N3CCCC(C(=O)NC4CCCC4)C3)sc2c1 (stereo unspecified)	?	1.0%	39.0%	-8.2%	20.3*	32.8*
SMILES	Pf growth 96h	Sm TGR block	Pf growth 48h	NS1 function inh	Shiga toxin inh	Cycloheximide cs
O=C(CC1C(=O)NCCN1C(=O)Nc1ccccc1)Nc1cc(Cl)ccc1Cl (stereo unspecified)	11.5%	11.6%	-1.8%	17.4%	-3.6	5.0
Cc1ccc(CSc2ccc3nnc(-c4ccccn4)n3n2)cc1	10.4µM*	-2.8%	2.94µM*	/	-9.9	-0.4
O=S(=O)(Nc1cccc(-c2ccc(N3CCCCCC3)nn2)c1)c1ccc(F)cc1	-12.0%	5.7%	36.6%	7.8%	84.6*	42.7*
Cc1sc2nc(CN3CCOCC3)nc(NS(=O)(=O)c3ccccc3)c2c1C	/	-12.8%	23.8%	-6.6%	14.7	-0.6
Cn1c(=NC(=O)C2=NNC(=O)CC2)sc2ccccc21	46.9%	7.9%	58.0%	/	44.5*	27.7*
O=C(N/N=C/C=C/c1ccccc1)c1cccc(Br)c1	?	9.3%	0.0%	-22.8%	25.3	8.9
COc1c(Cl)cccc1-c1cn2ccccc2n1	295.9%	10.9%	169.4%	-60.5%	56.6	34.9*
CCOc1ccccc1N1CCN(c2ncnc3scc(-c4ccc(OC)cc4)c23)CC1	?	12.2%	5.86µM*	-1.6%	2.5	0.2
COc1ccc2nc(SCC(N)=O)[nH]c2c1	/	-1.5%	11.2%	?	8.2	-2.2
COc1ccc(OC)c(Nc2ncnc3c2cnn3-c2ccc(C)cc2)c1	/	1.0%	/	/	/	/
CC(C)[C@H](N[C@@H](C)c1ccccc1)c1c(O)ccc2ccccc12	?	-15.3%	2.94µM*	3.9%	9.7	4.5
O=C(CCCN1C(=O)/C(=C\c2ccco2)SC1=S)Nc1ccc(O)cc1C(=O)O	2.1%	10µM*	11.0%	?	-1.2	-3.5
CC(=O)N1CCc2cc(CNS(=O)(=O)c3ccccc3C(F)(F)F)ccc21	/	-0.5%	/	/	/	/
O=C(NC(=O)N1CCN(c2cccc(Cl)c2)CC1)c1ccc(Cl)cc1	169.2%	-14.9%	25.4%	-38.3%	18.1	9.4
CCCS(=O)(=O)Nc1ccc(-c2ccc3nnc(C)n3n2)cc1	41.6%	13.6%	42.7%	/	9.2	-2.0
O=C(Nc1ccc(-c2cnco2)cc1)c1ccc(Cl)cc1	17.0%	8.3%	31.5%	0.6%	13.8	9.7
Cn1ncc([N+](=O)[O-])c1C(=O)Nc1ccc(Cl)cc1	19.3%	0.6%	34.9%	6.1%	-3.2	-3.9
CCOc1ccc(NC(=O)c2cc3c(s2)-c2ccccc2OC3)cc1	/	2.4%	/	/	/	/
COc1ccc(N(C(=O)COc2ccc(Br)cc2)S(=O)(=O)c2ccc(C)cc2)cc1	/	-9.3%	/	/	/	/
COc1ccc(C(NC(=O)CC(C)C)NC(=O)CC(C)C)cc1OC	10.4µM*	10.8%	16.0%	7.1%	-9.7	2.5
C[N+](C)(C)CC/C=C1/c2ccccc2CSc2ccccc21	4.15µM*	2.7%	9.28µM*	18.5%	13.7	-2.2
Cc1ccc(N(CC(=O)NCCc2ccccc2C)S(=O)(=O)N(C)C)cc1	/	-1.0%	/	/	/	/
Nc1nnc(-c2ccccc2)s1	/	-15.2%	19.3%	-8.4%	10.0	6.3
COc1ccc(OC)c(NC(=O)CCCc2nnc3n(C(C)C)c(=O)c4sccc4n23)c1	/	-1.6%	/	/	/	/
